Screening results deposited in PubChem by National Center for Advancing Translational Sciences (NCATS).
Shown are actives, neighbours in structure and some others; about 5.2% of the full set was active somewhere.
PLK1 PBD inh = inhibitors of human PLK1 polo-box domain binding. Potency, µM, most hits filed as inhibitors. P53350. Plk1 PBD binding of FITC phosphopeptide, fluorescence polarization. 360,000 compounds, 2.8% hits; further: series mostly up to about 57 µM; nearly all actives have a fitted effect of over 65% in size
mIDH1 inhibitor = inhibitors of human mutant IDH1 R132H; IDH1-R132H enzyme, NADPH consumption, diaphorase/resazurin fluorescence; 390,000 compounds, 0.093% hits; Potency, µM (highest dose often 76.6 µM), hits mostly inhibitors; O75874; further: nearly all actives have a fitted effect of over 65% in size
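IDH1-R132H (0.5 ug/mL) preincubated 30 min with compound, then NADPH (0.016 mM) and alpha-KG (2 mM) added; 80 min at RT, pH 7.5. Remaining NADPH coupled via diaphorase/resazurin to fluorescence (540/590 nm); concentration-response curves normalized to no-enzyme control.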
rTrxR1 inhibitor = blocks rat thioredoxin reductase 1. recombinant rTrxR1, NADPH fluorescence consumption, selenite substrate. Potency, µM (titrated, usually from 114 µM), actives largely listed as inhibitors. 390,000 compounds, 1% hits; further: nearly all actives have a fitted effect of over 65% in size
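Rat TrxR1 (90 nM in the dispensed reagent) was pre-reduced with 400 uM NADPH for 5 min at room temperature, then incubated with compound for 15 min. After 400 uM selenite was added, NADPH fluorescence (Ex 340/Em 450 nm) was followed for 8 min.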
Sfp inh = Sfp phosphopantetheinyl transferase inhibition; Potency, µM, actives largely listed as inhibitors; 310,000 compounds, 3.5% hits; Biochemical Sfp PPTase activity, qHTS; Q9F4F7;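 further: the enzyme is Sfp with the accession as filed and its product quenches rhodamine fluorescence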
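Fluorescence-quenching assay with 15 nM Sfp, 5 uM rhodamine-CoA and 12.5 uM BHQ-2-labelled ybbR peptide in pH 7.6 Hepes/MgCl2 buffer. Enzyme was pre-incubated with compound for 15 min at room temperature. Rate was taken from the 30-min fluorescence change (525/598 nm).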
TrxR1 substrate = rat thioredoxin reductase 1 substrate activity. O89049. 390,000 compounds, 0.01% hits. purified TrxR1 substrate turnover, NADPH consumption readout. Potency, µM (titrated, usually from 114 µM); further: nearly all actives have a fitted effect of over 50% in size
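Rat TrxR1, dispensed at 90 nM, was prereduced with 400 uM NADPH (final) for 5 min at ~22 deg C, then incubated with compound 15 min before 400 uM selenite. A first-read NADPH fluorescence drop versus no-compound background flagged substrates.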
VDR inhibitor = blocks the human vitamin D receptor; P11473; VDR-SRC2-3 peptide fluorescence polarization, 2 h; 400,000 compounds, 0.93% hits; Potency, µM, most hits filed as inhibitors
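VDR–SRC2-3 interaction, FP format. Cmpds 23 nl via pintool, brief spin, 2 h ambient incubation.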
Sfp inh conf = confirmation of Bacillus subtilis Sfp PPTase inhibitors | 380 compounds, 79% hits | AID 2701 | Sfp PPTase enzymatic assay, qHTS titration | Potency, µM (top dose mostly 114 µM), hits mostly inhibitors | shares compounds with Sfp inh
Target sequence (Q9F4F7 whole entry, looked up): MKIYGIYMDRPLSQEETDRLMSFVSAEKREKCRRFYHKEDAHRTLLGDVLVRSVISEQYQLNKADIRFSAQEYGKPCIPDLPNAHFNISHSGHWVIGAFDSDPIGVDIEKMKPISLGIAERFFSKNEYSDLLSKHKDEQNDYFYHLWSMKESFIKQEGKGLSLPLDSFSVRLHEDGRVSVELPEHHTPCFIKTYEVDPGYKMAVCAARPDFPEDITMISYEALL
Sfp gel assay = Blocks Sfp PPTase activity, gel read-out | shares compounds with Sfp inh | purified Sfp, gel-based phosphopantetheinylation read-out | Potency, µM, most hits filed as inhibitors | 210 compounds, 20% hits | AID 2707;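 active means potency below 100 µM; inconclusive means dose-dependent response but potency above 100 µM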;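 further: potency is an IC50 for inhibitors of Sfp transfer activity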
Of the large screens only hits and unclear results are named; the others gave an inactive call (follow-up assays come after a bar, where shown). Unless noted, the call rests on the fitted dose curve; in most records, active means well fitted curve in the direction sought with a large enough effect; inconclusive means small, poorly fitted or top-dose-only effect, or another doubt; inactive means no such curve, though single readings can be large; an effect the other way counts as inactive or inconclusive.

Cn1c(/N=C/c2c(O)ccc3ccccc23)nc2ccccc21	PLK1 PBD inh 1.3µM, Sfp inh 0.89µM, VDR inhibitor 35µM | Sfp inh conf inactive
COc1cccc(NC(=O)Cn2c(=O)n(CCCCC(=O)NCc3ccc4c(c3)OCO4)c(=O)c3ccccc32)c1	none (no result: PLK1 PBD inh, Sfp inh)
CCN(CC)c1ccc(NC(=O)COC(=O)CSc2ccc(Br)cc2C)cc1	Sfp inh 3.5µM | Sfp inh conf inconclusive | Sfp gel assay inconclusive
Cc1ccc(-c2cnc(-c3ccncc3)o2)cc1	rTrxR1 inhibitor inconclusive, Sfp inh 56µM | Sfp inh conf inactive | Sfp gel assay inactive
CCOC(=O)c1c(N)sc2c1CCN(Cc1ccccc1)C2	Sfp inh 10µM, VDR inhibitor 40µM (no result: PLK1 PBD inh, mIDH1 inhibitor) | Sfp inh conf 21µM
O=[N+]1C2=C(CCCC2)N([O-])C12CCCC2	rTrxR1 inhibitor inconclusive
Cc1ccc(C(=O)NC(=S)Nc2ccc(-c3ccc(CO)o3)cc2)cc1	PLK1 PBD inh inconclusive, Sfp inh 7.1µM | Sfp inh conf 8.3µM
COCCNC(=O)c1c(N)sc2c1CCCC2	Sfp inh 14µM (no result: PLK1 PBD inh, mIDH1 inhibitor, rTrxR1 inhibitor, TrxR1 substrate, VDR inhibitor) | Sfp inh conf 37µM
CC1=CC(=O)NS(=O)(=O)O1	none (no result: PLK1 PBD inh, mIDH1 inhibitor, rTrxR1 inhibitor, TrxR1 substrate)
COc1cc(CCC(=O)NCc2ccc3c(c2)CCN3C(=O)c2ccccc2)cc(OC)c1OC	none (no result: PLK1 PBD inh, Sfp inh)
O=C(CSc1nnc(-c2ccncc2)n1Cc1ccco1)OC1CCCCC1	rTrxR1 inhibitor inconclusive, Sfp inh 14µM | Sfp inh conf 53µM | Sfp gel assay inactive
COc1ccc(C2=Nc3cccc4cccc(c34)N2)cc1	none
S=C(Nc1ccccc1Cl)Nc1ccc(Cl)cc1Cl	PLK1 PBD inh inconclusive, rTrxR1 inhibitor inconclusive
O=c1c(-c2ccccc2)nc2cnc(Oc3ccccc3)nc2n1C[C@H]1CCCO1	none (no result: PLK1 PBD inh, mIDH1 inhibitor, rTrxR1 inhibitor, TrxR1 substrate)
CC(Cc1ccc(O)c(O)c1)(NN)C(=O)O (stereo not drawn)	Sfp inh 50µM (no result: PLK1 PBD inh, mIDH1 inhibitor, rTrxR1 inhibitor, TrxR1 substrate, VDR inhibitor) | Sfp inh conf 47µM | Sfp gel assay inactive
O=C1c2cc(O)c(O)cc2OC(c2ccc(O)c(O)c2)C1O (stereo not drawn)	none (no result: Sfp inh)
COC(=O)C/C=C/C(C)C(OCc1cccc(Br)c1)C(C)C(OC)C1CCCCC1 (stereo not drawn)	none (no result: PLK1 PBD inh, mIDH1 inhibitor, rTrxR1 inhibitor, TrxR1 substrate, VDR inhibitor)
COc1cccc(CCNC(=O)c2cnc3sc(N4CCCCCC4)nn3c2=O)c1	none (no result: PLK1 PBD inh, Sfp inh)
COC(=O)c1sc2ccccc2c1N	PLK1 PBD inh 27µM, Sfp inh 14µM | Sfp inh conf 47µM
Cc1cccc(NC(=O)CCC(=O)N2CCOCC2)n1	none (no result: Sfp inh)
c1csc(-c2nc3ccccc3s2)c1	PLK1 PBD inh inconclusive, Sfp inh 35µM | Sfp inh conf 47µM | Sfp gel assay inconclusive
CC(C)C(NC(=O)C(CC(=O)O)NC(=O)C(CCCCN)NC(=O)C(N)CCCN=C(N)N)C(=O)NC(Cc1ccc(O)cc1)C(=O)O (stereo not drawn)	none (no result: PLK1 PBD inh, mIDH1 inhibitor, rTrxR1 inhibitor, TrxR1 substrate)
CCN(CC)CCCNC(=O)c1nn2c(C(F)(F)F)cc(-c3ccccc3)nc2c1Cl	none
C[C@@H]1CN=C2N(CCNC(=O)CCC3CCCCC3)[C@H](Cc3ccc(O)cc3)CN21	PLK1 PBD inh inconclusive, Sfp inh 16µM | Sfp inh conf inconclusive
COc1cccc(NC(=O)CSC2=C(C#N)C(c3ccco3)C3=C(CCCC3=O)N2)c1 (stereo not drawn)	Sfp inh 7.9µM | Sfp inh conf 47µM | Sfp gel assay inactive
CCOC(=O)c1c(NC(=O)CNCCOC)sc2c1CCCC2	none
COc1cc(OC)cc(C(=O)Nc2ccc(S(=O)(=O)N3CCCCC3c3cccnc3)cc2)c1 (stereo not drawn)	none (no result: PLK1 PBD inh, Sfp inh)
O=C(OCc1ccc(Br)cc1)c1cccnc1	none
O=C(/C=C/c1ccc(Br)o1)NCc1ccccc1	PLK1 PBD inh inconclusive, rTrxR1 inhibitor 4µM, Sfp inh 6.3µM, VDR inhibitor 89µM | Sfp inh conf 17µM | Sfp gel assay inactive
CNC(=O)c1c(N)sc2c1CCCCC2	Sfp inh 20µM (no result: PLK1 PBD inh, mIDH1 inhibitor, rTrxR1 inhibitor, TrxR1 substrate, VDR inhibitor) | Sfp inh conf 21µM
COC(=O)c1ccc(-c2noc(CN(C)CCC3CCCCO3)n2)cc1 (stereo not drawn)	Sfp inh 0.71µM | Sfp inh conf inactive | Sfp gel assay inactive
